FBW7 act: activators of human E3 ligase FBW7 | Q969H0 | AID 1259310 | AlphaScreen FBW7–phospho-cyclin E peptide binding, activator screen | 0.13% of 650,000 active | normalized activity (activation), % at 26.1 µM; in the data active = normalized activity above about 1.9%;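 also: purified mutant Fbw7 with reduced substrate affinity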
MITF inh: blocks human microphthalmia-associated transcription factor | O75030 | AID 1259374 | AlphaScreen MITF homodimerization, bead proximity signal | 0.91% of 650,000 active | inhibition, % at 2.6 µM; in the data active = inhibition above about 50%;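 also: 0% = vehicle wells with protein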
TEAD-YAP inh: TEAD-YAP interaction inhibition; 1.4% of 640,000 active; inhibition, % at 9.12 µM; HEK-TIYL cells, TEAD-Gal4/YAP UAS-luciferase luminescence; in the data active = inhibition above about 32%;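 also: 0% = median of test compound wells and 100% = reference inhibitor wells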
GPR151 ag: human GPR151 activation | 1% of 650,000 active | PathHunter beta-arrestin GPR151 cells, luminescence | AID 1508602 | activation, % at 11.2 µM; in the data active = activation above about 4.9%;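 also: 0% = median of compound wells and 100% = cells with positive control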
Target sequence (Q8TDV0 whole entry, looked up): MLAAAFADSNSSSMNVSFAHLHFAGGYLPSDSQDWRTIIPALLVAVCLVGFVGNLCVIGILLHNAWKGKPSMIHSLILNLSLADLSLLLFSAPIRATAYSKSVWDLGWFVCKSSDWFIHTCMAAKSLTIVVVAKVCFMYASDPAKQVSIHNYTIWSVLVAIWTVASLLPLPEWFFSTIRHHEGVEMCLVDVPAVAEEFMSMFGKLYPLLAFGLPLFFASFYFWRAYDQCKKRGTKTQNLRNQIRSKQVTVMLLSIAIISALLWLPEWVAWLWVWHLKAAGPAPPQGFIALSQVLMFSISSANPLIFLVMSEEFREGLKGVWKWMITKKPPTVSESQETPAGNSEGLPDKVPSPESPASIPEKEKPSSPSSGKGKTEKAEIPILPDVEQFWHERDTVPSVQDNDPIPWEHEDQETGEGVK
GPR151 conf act: confirmation of human GPR151 activators; activation, % at 11.2 µM; shares compounds with GPR151 ag; 6,700 tested, under 10 active; GPR151 PathHunter beta-arrestin cells, luminescence, 90 min; % of EA-reagent control over plate median;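 active = mean percent activation across replicates above the confirmation screen cutoff of 4.91%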
GPR119 counter: GPR119 activation, counter-screen for GPR151 activators | shares compounds with GPR151 ag | GPR119 PathHunter beta-arrestin cells, luminescence, 90 min; 0 = compound-well median, 100 = enzyme-acceptor control | activation, % at 11.2 µM | 0.3% of 6,700 active | AID 1508611;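 active = mean percent activation in the counterscreen above 29.09%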;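 also: counterscreen on off-target GPR119 to flag nonselective hits from the GPR151 activator screen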
Active calls of the source: *; / = not tested or not shown. In the library only some 3.4% were active in any assay of this set; here they are far more common.

SMILES	FBW7 act	MITF inh	TEAD-YAP inh	GPR151 ag	GPR151 conf act	GPR119 counter
O=C(NCCc1ccccc1)C(=O)NCC1CCCN1S(=O)(=O)c1cccs1 (centres undefined)	0.0	9.5	6.0	7.3*	-0.9	-10.4
COc1cc(N2CCOCC2)ccc1Nc1cc(NCc2ccccc2)c(C(F)(F)F)cn1	0.2	10.2	-0.9	-1.2	/	/
CCCCCC1CCC(c2ccc(OCCCC)cc2)CC1 (centres undefined)	0.1	13.7	-0.4	-1.9	/	/
Cc1nc2sc(C(=O)Nc3cccc(C(F)(F)F)c3)c(C)c2c(=O)[nH]1	0.0	11.1	1.6	6.5*	0.5	-3.8
CCN(CC)C(=O)c1ccc2c(=O)n(-c3ccc(F)cc3)c(=S)[nH]c2c1	-0.1	-14.6	17.2	5.0*	-0.3	-18.4
COCCCNC(=O)CCCc1cn(C)c2ccccc12	0.0	-5.8	-8.1	6.6*	0.1	0.7
CCOC(=O)c1c(NC(=S)NCc2ccccc2)sc2c1CC(C)(CC)OC2 (centres undefined)	-0.3	-1.1	0.4	1.2	/	/
O=C(Cn1c(=O)n(Cc2ccco2)c2ncccc21)N1CCCC1	-0.1	6.1	-9.2	0.2	/	/
CCOCCCNc1c(-c2ccccc2)nc2cnccn12	0.1	8.7	5.7	5.6*	-0.5	4.8
Cc1ccc(-c2nnc3sc(NC(=O)CC(C)C)nn23)cc1	-0.1	-1.4	4.9	26.8*	0.7	3.7
O=C1CCCN1CCCNc1nc(NCc2cccnc2)nc2c1ncn2CCN1CCCC1=O	0.2	15.5	-7.2	6.7*	-0.9	-15.3
CC(=O)Oc1ccc(/C=C2\N=C(c3cccc(C)c3)OC2=O)cc1OC(C)=O	-0.2	0.2	2.3	7.6*	1.6	0.8
COc1cccc2c1OC1(C)C(C(=O)Nc3ccc(C)cc3C)C2NC(=S)N1c1ccccc1 (centres undefined)	-0.1	35.9	2.6	0.8	/	/
CC(=O)C(Sc1nc(NC(C)C)nc(N(C)C)n1)C(C)=O	0.9	15.9	-12.2	5.3*	-0.2	4.9
O=C(Nc1cccc(-c2cn3ccsc3n2)c1)C1CCCC1	0.7	11.8	-44.1	-4.8	/	/
O=C(NNC1=NCCC1)c1ccc(Br)cc1	-0.1	4.8	-4.5	0.3	/	/
c1cc(-c2nc(N3CCOCC3)c3ccncc3n2)ccn1	-0.1	-6.3	24.9	0.5	/	/
O=C(CNCCCN1CCOCC1)Nc1ccc(N2CCCCC2)cc1	-0.3	49.9	-2.2	1.2	/	/
Nc1c(C(F)(F)F)cc(C(F)(F)F)cc1C(F)(F)F	0.2	-1.4	-4.5	-1.6	/	/
CC(=O)Nc1ccc(NC(=O)c2cc(Cl)cc([N+](=O)[O-])c2O)cc1	-0.2	-9.5	5.6	1.1	/	/
CCN1CCN(C(=O)CN(C)S(=O)(=O)c2ccc(Br)cc2)CC1	0.0	1.1	12.5	-2.5	/	/
COc1ccc(-c2cn3ccccc3n2)cc1Br	-0.1	-3.2	-27.8	-6.6	/	/
CC(C)n1c(-c2cccs2)nc2c(NCCCN3CCCC3=O)ncnc21	0.2	35.0	2.9	0.7	/	/
COc1ccc(-c2noc(CC(=O)Nc3cccc(C)n3)n2)cc1	0.0	3.8	1.7	5.5*	0.7	-7.9
COc1ccc(C(=O)/C=C/Nc2ccc(F)cc2F)cc1	0.6	17.4	-32.8	-0.7	/	/
SMILES	FBW7 act	MITF inh	TEAD-YAP inh	GPR151 ag	GPR151 conf act	GPR119 counter
Cn1c(=O)c2ncn(CC(=O)N/N=C/c3cc(Cl)ccc3O)c2n(C)c1=O	-0.7	41.9	7.8	1.7	/	/
CC(C)c1ccc(NC(=O)C2C3C=CC4(O3)C2C(=O)N(CCCN2CCOCC2)C4C(=O)NC2CCCCC2)cc1 (centres undefined)	-0.4	-8.4	3.5	5.5*	0.8	11.8
O=C(/C=C/c1ccco1)Nc1ccc(S(=O)(=O)N2CCCCC2)cc1	0.0	-12.7	4.6	13.3*	-1.1	-7.9
CCC(Sc1nnc(N)s1)C(=O)NC(CSCc1ccccc1)C(=O)OC (centres undefined)	-0.2	-6.6	1.7	0.9	/	/
S=C(NCC1CCCO1)Nc1ccc(I)cc1 (centres undefined)	-0.1	1.4	-45.1	1.9	/	/
CN(N=O)C(=O)NC1[C@H](O)OC(CO)[C@@H](O)[C@H]1O (some centres undefined)	-0.1	6.6	/	0.2	/	/
C/C(=N\Nc1nnc2c(n1)[nH]c1ccccc12)c1ccc([N+](=O)[O-])cc1	0.1	7.1	-25.7	5.9*	0.3	-16.5
COc1cccc(C(=O)NCc2nc(-c3ccc(Cl)cc3)no2)c1OC	0.7	2.9	19.7	0.0	/	/
c1ccc2c(c1)ncn2CC1CCCCC1	0.8	13.5	2.1	-0.5	/	/
Cc1cc(C)n2c(SCCO)nnc2n1	0.1	8.5	9.5	5.6*	0.5	-6.1
CC(=O)c1ccc(NC(=S)Nc2cc([N+](=O)[O-])ccc2C)cc1	0.4	11.7	-1.7	6.3*	-1.0	-8.4
COc1ccc(OCC(O)CNCCC(C)C)c(C(C)(C)C)c1 (centres undefined)	-0.1	30.7	0.3	-0.3	/	/
Cc1ccc(NC(=O)CC2Sc3ccccc3NC2=O)c(C)c1 (centres undefined)	0.0	7.1	16.2	-0.5	/	/
COCCNC(=O)Cn1c(=O)n(-c2ccc(C)cc2)c(=O)c2oc3ccccc3c21	0.1	-12.5	6.7	-0.8	/	/
CCCCOc1ccc(C2C3=C(CC(C)(C)CC3=O)Nc3ccccc3N2C(=O)CC)cc1 (centres undefined)	0.0	-8.6	4.8	6.7*	1.1	10.3
CCOC(=O)C(C(=O)Nc1ccccc1OC)C1CCCCC1 (centres undefined)	-0.1	4.3	2.7	5.1*	0.1	-3.5
CCOc1ccccc1NS(=O)(=O)c1ccc(Br)c(OC)c1	0.0	-9.0	4.8	-0.4	/	/
c1cc2c(cc1OCCNC1CCCC1)CCC2	-0.1	-43.6	0.8	6.5*	-0.1	-2.0
CCOc1ccc(CCNC(=O)c2[nH]c(C)c(C(C)=O)c2C)cc1OCC	-0.2	-1.9	-6.0	14.2*	0.1	1.9
CCN1C(=O)Cc2ccccc21	0.1	-1.0	5.0	6.7*	-1.3	-13.0
CCOC(=O)C1CCN(c2ccc(C=C3C(=O)N(C)C(=O)N(C)C3=O)cn2)CC1	-0.1	-0.6	-5.0	5.2*	-0.3	3.8
COc1ccccc1CN1C[C@@H]2C[C@@H](c3cccc(SC)c3)N3CCC[C@@]23C1=O	-0.1	8.2	-6.1	6.5*	-1.4	-20.7
CC(C)n1cnc2c(NCCO)nc(Nc3ccc(-n4ccnc4)cc3)nc21	0.0	7.5	-0.8	5.4*	-1.5	-10.4

From PubChem BioAssay
